Records with an inconclusive call do not appear. A call without a number means that no potency is given here. Some compounds were tested as several samples or in several runs, with calls that do not always agree. The source made the active and inactive calls. Unless noted, calls come from the whole dose curve.
Key:
[1] = Nuclear factor erythroid 2-related factor 2/antioxidant responsive element (Nrf2/ARE) small molecule agonists: qHTS cell viability counter screen in human keratinocytes (AID 1919968; active = well fitted curve in the direction sought with a large enough effect in the repeat runs; an effect the other way counts as inactive or inconclusive; note: nearly all actives have a fitted effect of over 55% in size)
Outline: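 KeratinoSens cells (HaCaT keratinocytes stably carrying an ARE-luciferase reporter) were seeded at 1,500 cells/well and rested 5 h at 37 C/5% CO2. They were then exposed to compounds in DMSO for 23 h. Viability was read by CellTiter-Fluor fluorescence after 1 h.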

[2] = Nuclear factor erythroid 2-related factor 2/antioxidant responsive element (Nrf2/ARE) small molecule agonists: luciferase reporter gene qHTS assay in human keratinocytes (AID 1919969); note: nearly all actives have a fitted effect of over 35% in size; note: potency is the fitted concentration of half-maximal effect
[3] = biological target: Gonadotropin-releasing hormone receptor (Homo sapiens) (UniProt P30968); test: Human gonadotropin-releasing hormone receptor (GnRHR) small molecule agonists, calcium flux assay in GnRHR-HEK293 cells (AID 1920063); note: nearly all actives have a fitted effect of over 35% in size
Outline: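 HEK293 cells stably expressing human GnRHR were plated 18 h at 37 °C, loaded with calcium dye 1 h at 37 °C, then given compound in agonist mode; fluorescence (Ex/Em 480/540) read kinetically for 3 min at 1 s intervals.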

[4] = biological target: KiSS-1 receptor (Homo sapiens) (UniProt Q969F8); test: Human kisspeptin (KISS1R) small molecule agonists, calcium flux assay in KISS1R-HEK293 cells (AID 1920064; active = well fitted curve in the direction sought with a large enough effect in the repeat runs; an effect the other way counts as inactive or inconclusive)
Outline: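 HEK293 cells stably expressing human KISS1R were plated 18 h at 37 °C, loaded with calcium dye for 1 h at 37 °C, then given compound by pin tool. Fluorescence (Ex/Em 480/540) was read kinetically for 3 min.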

[5] = G protein-coupled receptor (GPCR) small molecule agonists, calcium flux assay: HEK293 wild type cell line counter screen (AID 1920065)
Outline: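 Cells were plated and cultured 18 h at 37 C/5% CO2, then loaded with calcium dye for 1 h at 37 C. Compounds in DMSO were pin-transferred in agonist mode, and fluorescence (Ex/Em 480/540) was read kinetically for 3 min at 1 s intervals.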

[6] = p53 small molecule agonists, cell-based qHTS assay with human liver microsomes (AID 1963577);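 note: p53 response element beta-lactamase reporter cells with liver microsomes plus NADPH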
Outline: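 HLM-supplemented p53RE-bla reporter assay: 16 h compound exposure at 37 C, microsomes and NADPH each 0.5 mg/mL final, read by fluorescence intensity.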

[7] = p53 small molecule agonists, cell-based qHTS assay with rat liver microsomes (AID 1963578)
Outline: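 Quantitative HTS of the Tox21 10K library: p53RE-bla cells, rat liver microsomes plus NADPH at 0.5 mg/mL final each, 16 h at 37 C, beta-lactamase fluorescence detection.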

[8] = p53 small molecule agonists, cell-based qHTS assay with human liver microsomes: qHTS cell viability counter screen (AID 1963579); note: nearly all actives have a fitted effect of over 45% in size
Outline: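 Viability of p53RE-bla cells is measured as CellTiter-Glo luminescence following a 16 h, 37 C incubation with compound, liver microsomes from human donors and NADPH.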

[9] = p53 small molecule agonists, cell-based qHTS assay with rat liver microsomes: qHTS cell viability counter screen (AID 1963580); note: nearly all actives have a fitted effect of over 45% in size
Outline: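 In HCT-116 cells carrying a p53 response element-bla reporter, compounds were metabolically activated in situ by rat liver microsomes with NADPH over 16 h. Cell ATP content then served as the cytotoxicity measure.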

[10] = p53 small molecule agonists, cell-based qHTS assay: qHTS cell viability counter screen (AID 1963581); note: nearly all actives have a fitted effect of over 45% in size
Outline: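 p53RE-bla HCT-116 cells were exposed to compounds for 16 h at 37 C; after the beta-lactamase FRET read in the same wells, CellTiter-Glo was added and luminescence (intracellular ATP) read after 30 min at room temperature.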

[11] = p53 small molecule agonists, cell-based qHTS assay (AID 1963582; active = well fitted activation curve with a large enough effect in the signal ratio in the repeat runs, not every such curve was filed as active; the % refers to the signal ratio)
Outline: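 p53RE-bla beta-lactamase reporter cells rested 5 h at 37 C/5% CO2, then received compounds in DMSO by pin transfer and were incubated 16 h at 37 C. LiveBLAzer B/G FRET substrate was loaded for 2 h at room temperature before fluorescence reading.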

[12] = biological target: 5-hydroxytryptamine receptor 2A (Homo sapiens) (UniProt P28223); test: 5-hydroxytryptamine receptor 2A (HTR2A) small molecule agonists, cell-based qHTS assay (AID 1963587); note: nearly all actives have a fitted effect of over 30% in size
Outline: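 HTR2A-CHO cells, plated 18 h at 37 C/5% CO2, dye-loaded 1 h at 37 C; compounds in DMSO added by pin tool (agonist mode). Intracellular calcium flux read as kinetic fluorescence on FDSS over 2 min at 1 s intervals.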

[13] = biological target: Muscarinic acetylcholine receptor M1 (Homo sapiens) (UniProt P11229); test: Cholinergic receptor muscarinic 1 (CHRM1) small molecule antagonists, cell-based qHTS assay (AID 1963588); note: nearly all actives have a fitted effect of over 40% in size
Outline: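 CHRM1-CHO calcium-flux assay, antagonist mode. Cells were seeded 18 h, dye-loaded 1 h at 37 C and given compound for 5 min at RT, then acetylcholine was added at 50nM. FDSS fluorescence was read 3 min; 15 concentrations, three runs.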

[14] = cAMP Responsive Elements (CRE) small molecule agonists, cell-based qHTS assay (AID 1963590)
Outline: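 CRE-bla HEK 293T cells in DMEM with 10% dialyzed FBS, NEAA, pyruvate and 25 mM HEPES were plated 18 h at 37 C/5% CO2, then exposed to compounds in DMSO for 3 h before LiveBLAzer B/G FRET substrate addition.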

[15] = cAMP Responsive Elements (CRE) small molecule antagonists, cell-based qHTS assay (AID 1963591; active = well fitted inhibition curve with a large enough effect in the signal ratio in the repeat runs, not every such curve was filed as active; the % refers to the signal ratio)
Outline: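 CRE-bla HEK293T cells were plated 18 h at 37 °C/5% CO2, pinned with compound in DMSO, then stimulated with NKH477 at 0.25 uM final for 3 h. LiveBLAzer B/G FRET substrate was added and plates incubated 2 h at room temperature.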

[16] = biological target: Beta-2 adrenergic receptor (Homo sapiens) (UniProt P07550); test: Adrenergic beta2 receptor (ADRB2) small molecule antagonists, cell-based qHTS assay (AID 1963592); note: series mostly up to about 92 µM; nearly all actives have a fitted effect of over 50% in size
Outline: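 Cells (CHO, stable ADRB2 overexpression) incubated 18-20hr at 37C; compounds added from DMSO; agonist mix (1nM isoproterenol, 100uM IBMX, 25uM Ro-20-1724) added; 0.5hr RT; d2-cAMP and anti-cAMP-cryptate added; 1hr RT; 665/615 nm read.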

[17] = biological target: Beta-2 adrenergic receptor (Homo sapiens) (UniProt P07550); test: Adrenergic beta2 receptor (ADRB2) small molecule agonists, cell-based qHTS assay (AID 1963593);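 note: CHO cells stably overexpressing human ADRB2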
Outline: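 CHO cells stably over-expressing ADRB2 were plated overnight at 37C, then dosed with compounds plus a stimulation mix containing 100uM IBMX and 25uM Ro-20-1724 for 0.5hr at room temperature. cAMP was measured by HTRF competition, 1hr.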

[18] = biological target: D(2) dopamine receptor (Homo sapiens) (UniProt P14416); test: Dopamine D2 receptor (DRD2) small molecule agonists, cell-based qHTS assay (AID 1963594); note: nearly all actives have a fitted effect of over 35% in size
Outline: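 HEK293 cells stably expressing DRD2 were cultured 24 h at 37 C, then given Ro20-1724 (0.1 mM final) and compounds for 10 min at room temperature. NKH477 (200nM) was then added for 30 min. cAMP was read by HTRF.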

[19] = biological target: D(2) dopamine receptor (Homo sapiens) (UniProt P14416); test: Dopamine D2 receptor (DRD2) small molecule antagonists, cell-based qHTS assay (AID 1963595; active = well fitted inhibition curve with a large enough effect in the signal ratio in the repeat runs, with a control signal flat; the % refers to the signal ratio)
Outline: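 Antagonism was scored as restored cAMP in HEK293-DRD2 cells. These cells were stimulated with 200 nM NKH477 and 12 nM quinpirole for 30 min at room temperature, in the presence of 0.1 mM Ro20-1724.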

[20] = biological target: Muscarinic acetylcholine receptor M1 (Homo sapiens) (UniProt P11229); test: Cholinergic receptor muscarinic 1 (CHRM1) small molecule agonists, cell-based qHTS assay (AID 1963589); note: nearly all actives have a fitted effect of over 35% in size
Outline: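 CHO cells stably expressing human CHRM1, seeded 18 h at 37 C/5% CO2, dye-loaded 1 h at 37 C, then given compound in agonist mode; intracellular calcium fluorescence read kinetically at 1 s intervals. Fifteen concentrations, three independent runs.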

Chain of Muscarinic acetylcholine receptor M1 (Homo sapiens) (P11229 whole entry, looked up): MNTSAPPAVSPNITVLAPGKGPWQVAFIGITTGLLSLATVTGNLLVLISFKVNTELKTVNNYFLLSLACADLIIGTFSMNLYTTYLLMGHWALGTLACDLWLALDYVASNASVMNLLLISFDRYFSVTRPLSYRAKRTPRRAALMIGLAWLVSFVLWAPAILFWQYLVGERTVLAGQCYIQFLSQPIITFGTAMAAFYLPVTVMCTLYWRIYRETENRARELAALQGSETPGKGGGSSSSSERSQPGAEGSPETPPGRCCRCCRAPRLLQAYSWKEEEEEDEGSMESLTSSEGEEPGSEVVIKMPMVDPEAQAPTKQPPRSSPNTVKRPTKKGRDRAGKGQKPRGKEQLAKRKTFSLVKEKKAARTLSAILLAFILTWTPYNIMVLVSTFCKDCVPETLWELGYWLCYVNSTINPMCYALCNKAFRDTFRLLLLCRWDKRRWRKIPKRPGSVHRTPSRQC
Chain of Beta-2 adrenergic receptor (Homo sapiens) (P07550 whole entry, looked up): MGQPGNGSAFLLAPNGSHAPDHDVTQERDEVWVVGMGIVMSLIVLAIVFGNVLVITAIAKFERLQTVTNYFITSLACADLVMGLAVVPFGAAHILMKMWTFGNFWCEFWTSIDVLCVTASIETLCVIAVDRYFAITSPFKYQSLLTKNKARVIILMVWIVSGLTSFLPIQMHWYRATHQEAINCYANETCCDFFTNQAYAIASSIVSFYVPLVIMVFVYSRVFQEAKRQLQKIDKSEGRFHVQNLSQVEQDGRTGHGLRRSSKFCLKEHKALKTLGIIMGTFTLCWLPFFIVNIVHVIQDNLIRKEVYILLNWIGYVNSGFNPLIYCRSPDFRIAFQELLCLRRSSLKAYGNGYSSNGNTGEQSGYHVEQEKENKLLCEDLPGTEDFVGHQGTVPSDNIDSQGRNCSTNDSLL
Chain of KiSS-1 receptor (Homo sapiens) (Q969F8 whole entry, looked up): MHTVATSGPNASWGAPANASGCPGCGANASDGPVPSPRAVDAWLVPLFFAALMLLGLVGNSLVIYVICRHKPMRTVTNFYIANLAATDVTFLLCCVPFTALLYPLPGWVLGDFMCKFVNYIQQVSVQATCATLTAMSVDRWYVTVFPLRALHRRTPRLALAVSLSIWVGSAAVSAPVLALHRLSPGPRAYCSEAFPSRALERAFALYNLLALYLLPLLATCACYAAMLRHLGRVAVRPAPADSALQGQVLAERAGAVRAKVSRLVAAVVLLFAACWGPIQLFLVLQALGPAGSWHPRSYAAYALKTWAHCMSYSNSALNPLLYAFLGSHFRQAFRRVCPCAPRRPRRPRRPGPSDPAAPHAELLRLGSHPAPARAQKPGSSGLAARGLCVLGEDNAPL
Chain of 5-hydroxytryptamine receptor 2A (Homo sapiens) (P28223 whole entry, looked up): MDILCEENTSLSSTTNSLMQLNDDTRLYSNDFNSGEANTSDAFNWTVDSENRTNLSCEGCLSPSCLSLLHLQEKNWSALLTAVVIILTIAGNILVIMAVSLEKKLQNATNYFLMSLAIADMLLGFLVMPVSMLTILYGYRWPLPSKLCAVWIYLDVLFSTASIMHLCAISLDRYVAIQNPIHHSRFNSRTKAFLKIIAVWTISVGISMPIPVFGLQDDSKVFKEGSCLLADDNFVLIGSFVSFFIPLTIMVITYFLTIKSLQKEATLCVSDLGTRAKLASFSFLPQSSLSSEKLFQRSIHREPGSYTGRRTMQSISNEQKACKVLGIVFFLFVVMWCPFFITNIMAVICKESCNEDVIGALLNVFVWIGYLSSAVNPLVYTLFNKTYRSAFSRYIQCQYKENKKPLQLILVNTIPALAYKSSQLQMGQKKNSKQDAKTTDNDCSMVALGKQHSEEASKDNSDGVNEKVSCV
Chain of D(2) dopamine receptor (Homo sapiens) (P14416 whole entry, looked up): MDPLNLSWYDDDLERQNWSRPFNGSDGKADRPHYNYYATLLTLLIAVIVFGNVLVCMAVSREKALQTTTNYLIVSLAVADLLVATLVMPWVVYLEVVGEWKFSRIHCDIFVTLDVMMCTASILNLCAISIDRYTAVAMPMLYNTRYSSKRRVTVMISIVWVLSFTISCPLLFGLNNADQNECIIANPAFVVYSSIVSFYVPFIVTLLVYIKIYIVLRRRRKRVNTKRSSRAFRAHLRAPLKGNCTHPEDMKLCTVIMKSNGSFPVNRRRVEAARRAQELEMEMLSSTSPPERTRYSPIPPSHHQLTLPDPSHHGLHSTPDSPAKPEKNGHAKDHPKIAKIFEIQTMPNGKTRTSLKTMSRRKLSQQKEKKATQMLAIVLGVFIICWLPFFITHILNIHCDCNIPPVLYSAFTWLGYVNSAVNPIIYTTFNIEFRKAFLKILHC
Chain of Gonadotropin-releasing hormone receptor (Homo sapiens) (P30968 whole entry, looked up): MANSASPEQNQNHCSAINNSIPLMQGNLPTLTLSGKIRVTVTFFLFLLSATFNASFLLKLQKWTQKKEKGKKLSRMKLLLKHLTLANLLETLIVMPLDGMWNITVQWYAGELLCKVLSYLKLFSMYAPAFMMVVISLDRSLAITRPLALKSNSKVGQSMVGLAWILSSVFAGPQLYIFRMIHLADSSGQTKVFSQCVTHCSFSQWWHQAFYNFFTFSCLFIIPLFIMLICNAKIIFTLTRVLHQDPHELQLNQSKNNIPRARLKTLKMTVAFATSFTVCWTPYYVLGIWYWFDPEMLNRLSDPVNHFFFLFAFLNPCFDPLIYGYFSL

| SMILES | Potency [1] | Potency [2] | Potency [3] | Potency [4] | Potency [5] | Potency [6] | Potency [7] | Potency [8] | Potency [9] | Potency [10] | Potency [11] | Potency [12] | Potency [13] | Potency [14] | Potency [15] | Potency [16] | Potency [17] | Potency [18] | Potency [19] | Potency [20] |
| --- | --- | --- | --- | --- | --- | --- | --- | --- | --- | --- | --- | --- | --- | --- | --- | --- | --- | --- | --- | --- |
| O=CCCCC=O | inactive | 52.5 µM (active) and inactive | inactive | inactive | inactive | inactive | inactive | inactive | inactive | inactive | inactive | inactive | inactive | inactive | inactive | inactive | inactive | inactive | inactive | – |
| O=C(O)CCCCCCCC(=O)O | inactive | inactive | inactive | inactive | inactive | inactive | inactive | inactive | inactive | inactive | inactive | – | inactive | inactive | inactive | inactive | inactive | inactive | inactive | inactive |
| C=C(C)C1CC=C(C)CC1 (stereo unspecified) | inactive | inactive | inactive | inactive | inactive | inactive | inactive | inactive | inactive | inactive | inactive | inactive | – | inactive | inactive | inactive | inactive | inactive | inactive | inactive |
| COCCOCCOCCO | inactive | inactive | inactive | inactive | inactive | inactive | inactive | inactive | inactive | inactive | inactive | inactive | inactive | inactive | inactive | inactive | inactive | inactive | inactive | inactive |
| O=[N+]([O-])c1ccccc1C(F)(F)F | inactive | inactive | inactive | inactive | inactive | inactive | inactive | inactive | inactive | inactive | inactive | inactive | – | inactive | inactive | inactive | inactive | inactive | inactive | inactive |
| CCCCCCCCCCCCCC(=O)OC(C)C | inactive | inactive | inactive | inactive | inactive | inactive | inactive | inactive | inactive | inactive | inactive | inactive | inactive | inactive | inactive | inactive | inactive | inactive | inactive | inactive |
| CC(C)OP(=O)(CP(=O)(OC(C)C)OC(C)C)OC(C)C | inactive | inactive | inactive | inactive | inactive | inactive | inactive | inactive | inactive | inactive | inactive | – | inactive | – | inactive | inactive | inactive | inactive | inactive | inactive |
| CCCCNC(=O)NS(=O)(=O)c1ccc(C)cc1 | inactive | inactive | inactive | inactive | inactive | inactive | inactive | inactive | inactive | inactive | inactive | – | inactive | – | inactive | inactive | inactive | inactive | inactive | inactive |
| Cc1cc(C)c(C)cc1C | inactive | inactive | inactive | inactive | inactive | inactive | inactive | inactive | inactive | inactive | inactive | inactive | inactive | inactive | inactive | inactive | inactive | inactive | inactive | – |
| O=c1cc[nH]c(=O)[nH]1 | inactive | inactive | inactive | inactive | inactive | inactive | inactive | inactive | inactive | inactive | inactive | inactive | – | inactive | inactive | – | – | inactive | inactive | inactive |
| O=S(=O)(O)c1ccc2cc(O)ccc2c1 | inactive | inactive | inactive | inactive | inactive | inactive | inactive | inactive | inactive | inactive | inactive | inactive | inactive | inactive | inactive | inactive | inactive | inactive | inactive | inactive |
| COC(=O)c1ccccc1 | inactive | inactive | inactive | inactive | inactive | inactive | inactive | inactive | inactive | inactive | inactive | inactive | inactive | inactive | inactive | inactive | inactive | inactive | inactive | inactive |
| C=C(C)C(N)=O | inactive | inactive | inactive | inactive | inactive | inactive | inactive | inactive | inactive | inactive | inactive | inactive | – | inactive | inactive | inactive | inactive | inactive | inactive | inactive |
| O=[N+]([O-])c1cc(C(F)(F)F)ccc1Cl | inactive | inactive | inactive | inactive | inactive | inactive | inactive | inactive | inactive | inactive | inactive | inactive | – | inactive | inactive | inactive | inactive | inactive | inactive | inactive |

Reference: PubChem BioAssay (Tox21)
